Laboratory results published in PubChem BioAssay (EPA / NIEHS).
Some structures have more than one record in an assay (separate samples or runs), and their calls can disagree. Activity calls are given as the source filed them. How the source made its calls: active means hit-call score of the fitted dose curve at least 0.9, where 1 is the maximum; inactive means score below 0.9.

Experiments:
[1] = ATG_M_61_CIS: Attagene CIS-FACTORIAL HepG2 Assay for M61 Transcription Factor (Internal Marker) (AID 2282937); details: HepG2 Attagene CIS-FACTORIAL M61 internal marker reporter; actives raise or lower the signal
Method in brief: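 Using transiently transfected HepG2 liver cells, reporter transcript levels were assessed 24 h post-dosing by RT-PCR and capillary electrophoresis. Changes in either direction were fitted relative to DMSO controls.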

[2] = ATG_EGR_CIS: Attagene CIS-FACTORIAL HepG2 Assay for human Early Growth Response 1 (EGR1) (AID 2282938); details: HepG2 Attagene CIS-FACTORIAL EGR reporter mRNA; actives raise or lower the signal
Method in brief: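 Fluorescent capillary-electrophoresis signal of reporter cDNA fragments serves as read-out. HepG2 cells bear transiently transfected cis-promoter reporter units and are exposed 24 h; gain- or loss-of-signal is fitted against DMSO.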

[3] = ATG_M_19_CIS: Attagene CIS-FACTORIAL HepG2 Assay for M19 Transcription Factor (Internal Marker) (AID 2282939); details: HepG2 Attagene CIS-FACTORIAL M19 internal marker reporter; actives raise or lower the signal
Method in brief: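 Background-control endpoint from a multiplexed HepG2 reporter panel. Cells carrying cis-regulated reporter constructs are treated 24 h, then reporter transcripts are amplified, fluorescently labelled and sized by capillary electrophoresis. DMSO defines baseline.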

[4] = ATG_ERE_CIS: Attagene CIS-FACTORIAL HepG2 Assay for Estrogen Response Element (ERE) (AID 2282940); details: HepG2 ERE cis-reporter, Attagene RNA transcript; actives raise or lower the signal
Method in brief: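 Cells used were human hepatoma HepG2, transfected with multiple reporter transcription units under cis-regulatory promoters. Reporter mRNA, read 24 h post-dosing via fluorescent RT-PCR products on capillary electrophoresis, was fitted bidirectionally relative to DMSO.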

[5] = ATG_Ets_CIS: Attagene CIS-FACTORIAL HepG2 Assay for human Erythroblast Transformation Specific (ETS) (AID 2282941); details: HepG2 ETS cis-reporter transcription, actives raise or lower the signal
Method in brief: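 Cis-regulated reporter mRNA induction in HepG2 (transient transfection), 24 h exposure, RT-PCR plus capillary electrophoresis detection; DMSO serves as negative control and baseline.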

[6] = target: Hepatocyte nuclear factor 3-beta (Homo sapiens) (UniProt Q9Y261); test: ATG_FoxA2_CIS: Attagene CIS-FACTORIAL HepG2 Assay for human Forkhead box A2 (FOXA2) (AID 2282942); details: HepG2 cis-reporter transcription factor activity, 24 h; actives raise or lower the signal
Method in brief: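 Fluorescence signal of reporter cDNA fragments, separated by capillary electrophoresis, reflects endogenous transcription factor activity in transfected HepG2 after 24 h. Both increases and decreases fitted against DMSO.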

[7] = ATG_GATA_CIS: Attagene CIS-FACTORIAL HepG2 Assay for human GATA Binding Protein (AID 2282944); details: HepG2 GATA cis-element reporter, Attagene multiplex mRNA; actives raise or lower the signal
Method in brief: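 Endogenous transcription factor activity was captured through cis-promoter-driven reporters in transfected HepG2 cells. After 24 h exposure, reporter transcripts were quantified by RT-PCR with fluorescent capillary electrophoresis, and responses fitted both directions against DMSO.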

[8] = target: Bile acid receptor (Homo sapiens) (UniProt Q96RI1); test: ATG_IR1_CIS: Attagene CIS-FACTORIAL HepG2 Assay for human Nuclear Receptor Subfamily 1 Group H Member 4 (NR1H4), IR1 submotif (AID 2282946); details: IR1 reporter transcription, actives raise or lower the signal
Method in brief: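 Readout: reporter transcript levels by RT-PCR with fluorescent capillary electrophoresis, from HepG2 cells transiently transfected with multiplexed cis-regulated reporters and dosed 24 h. Gain- or loss-of-signal fitted versus DMSO negative control.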

[9] = ATG_GRE_CIS: Attagene CIS-FACTORIAL HepG2 Assay for human Glucocorticoid Response Elements (GRE) (AID 2282947); details: HepG2 GRE cis-reporter, Attagene multiplex mRNA; actives raise or lower the signal
Method in brief: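 Cells (HepG2) bearing transfected cis-promoter reporter transcription units were treated with chemical for 24 hours. Reporter mRNA was measured via RT-PCR with capillary electrophoresis, and activity was fitted in both directions relative to DMSO.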

[10] = ATG_ISRE_CIS: Attagene CIS-FACTORIAL HepG2 Assay for human Interferon Regulatory Factor 1 (IRF1) binding to an Interferon-Stimulated Response Element (ISRE) (AID 2282948); details: HepG2 ISRE cis-reporter (Attagene), mRNA transcription readout; actives raise or lower the signal
Method in brief: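 Multiplexed mRNA reporter readout in human liver HepG2 cells: cis-element-driven reporters transfected, compound added for 24 h, transcripts amplified, fluorescently labelled and sized by capillary electrophoresis; curve fitting bidirectional against DMSO.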

[11] = ATG_M_32_CIS: Attagene CIS-FACTORIAL HepG2 Assay for M32 Transcription Factor (Internal Marker) (AID 2282949); details: HepG2 Attagene cis-factorial M32 reporter, mRNA; actives raise or lower the signal;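 further: background control marker of the multiplexed CIS panel rather than a real target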
Method in brief: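 HepG2 human liver cells transiently transfected with cis-promoter-driven multiple reporter transcription units, dosed 24 h. Reporter mRNA quantified by RT-PCR, FAM-labelled primer extension, HpaI digest and capillary electrophoresis; bidirectional fit versus DMSO baseline.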

[12] = ATG_M_06_CIS: Attagene CIS-FACTORIAL HepG2 Assay for M06 Transcription Factor (Internal Marker) (AID 2282950); details: HepG2 Attagene CIS-FACTORIAL M06 internal marker reporter; actives raise or lower the signal
Method in brief: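 Steps: transfect HepG2 with multiplexed cis-element reporter constructs; dose chemical 24 h; extract RNA with DNase treatment; reverse-transcribe, PCR-amplify, 6-FAM label, HpaI digest; separate fragments by capillary electrophoresis. Activity fitted both directions versus DMSO.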

[13] = target: Hypoxia-inducible factor 1-alpha (Homo sapiens) (UniProt Q16665); test: ATG_HIF1a_CIS: Attagene CIS-FACTORIAL HepG2 Assay for human Hypoxia Inducible Factor 1 (HIF1A) (AID 2282951); details: HepG2 Attagene cis-factorial HIF1a reporter transcription; actives raise or lower the signal
Method in brief: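 Endogenous-TF cis reporter readout, human HepG2 cells, 24 h incubation; mRNA detected via RT-PCR and capillary electrophoresis fluorescence; DMSO-normalised bidirectional fitting.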

[14] = target: Hepatocyte nuclear factor 6 (Homo sapiens) (UniProt Q9UBC0); test: ATG_HNF6_CIS: Attagene CIS-FACTORIAL HepG2 Assay for human Hepatocyte Nuclear Factor 6 (HNF6) (AID 2282952); details: HepG2 Attagene cis-factorial HNF6 reporter transcription; actives raise or lower the signal
Method in brief: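 Endogenous factor activity read in transiently transfected HepG2 via promoter-regulated reporter transcripts. RNA harvested 24 h post-dosing, reverse-transcribed, PCR-amplified, FAM-labelled, HpaI-digested and resolved by capillary electrophoresis; fitted in both directions against DMSO.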

[15] = target: Heat shock factor protein 1 (Homo sapiens) (UniProt Q00613); test: ATG_HSE_CIS: Attagene CIS-FACTORIAL HepG2 Assay for human Heat Shock Transcription Factor 1 (HSE) (AID 2282953); details: HepG2 HSE cis-reporter, Attagene RNA transcription; actives raise or lower the signal
Method in brief: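 Cells were transfected with cis-element-driven reporter constructs, dosed for 24 h, then total RNA was reverse-transcribed and reporter cDNA amplified, FAM-labelled and digested with HpaI. Fragments were resolved by capillary electrophoresis; gain or loss was fitted against DMSO.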

[16] = ATG_MRE_CIS: Attagene CIS-FACTORIAL HepG2 Assay for human Metal Responsive Element (MRE) (AID 2282954); details: HepG2 MRE cis-reporter transcription, Attagene multiplex; actives raise or lower the signal
Method in brief: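 Cells were transfected with cis-promoter reporter transcription units, then dosed for 24 h. RNA was reverse-transcribed, amplified, fluorescently labelled and resolved by capillary electrophoresis, and activity was fitted in both directions relative to DMSO.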

[17] = target: Paired box protein Pax-6 (Homo sapiens) (UniProt P26367); test: ATG_Pax6_CIS: Attagene CIS-FACTORIAL HepG2 Assay for human Paired Box 6 (PAX6) (AID 2282956); details: HepG2 CIS-FACTORIAL PAX6 reporter transcription, RNA readout; actives raise or lower the signal
Method in brief: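 Fluorescent RT-PCR products separated by capillary electrophoresis report PAX6-linked promoter mRNA in HepG2 cells 24 h post-dose. Curves fitted bidirectionally, DMSO as negative control.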

[18] = ATG_PBREM_CIS: Attagene CIS-FACTORIAL HepG2 Assay for human Phenobarbital-responsive Enhancer Module (PBREM) (AID 2282955); details: HepG2 PBREM cis-reporter, Attagene multiplexed transcription; actives raise or lower the signal
Method in brief: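 Readout: reporter mRNA, fluorescent RT-PCR fragments separated by capillary electrophoresis. System: HepG2 transiently transfected with cis-regulated reporter units. Exposure: 24 h. Analysis: bidirectional, DMSO baseline.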

[19] = ATG_GLI_CIS: Attagene CIS-FACTORIAL HepG2 Assay for human Zinc Finger Protein GLI1 (AID 2282945); details: HepG2, Attagene cis-factorial reporter mRNA, GLI element; actives raise or lower the signal
Method in brief: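 HepG2 cells transiently transfected with cis-promoter multiplexed reporter units report endogenous transcription factor activity. After 24 h chemical exposure, reporter mRNA was quantified by RT-PCR, 6-FAM labelling, HpaI digestion and capillary electrophoresis, with bidirectional fitting against DMSO.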

[20] = ATG_FoxO_CIS: Attagene CIS-FACTORIAL HepG2 Assay for human Forkhead box O (FoxO) (AID 2282943); details: HepG2 Attagene cis-reporter, FoxO element, mRNA; actives raise or lower the signal
Method in brief: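 24 h chemical exposure, HepG2 with transient cis-MRTU transfection. RNA extraction, oligo(dT) RT, reporter-specific PCR, primer-extension labelling, HpaI digestion, CE fragment analysis; bidirectional fit, DMSO baseline.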

Measured: AC50

Bile acid receptor (Homo sapiens), sequence (Q96RI1 whole entry, looked up): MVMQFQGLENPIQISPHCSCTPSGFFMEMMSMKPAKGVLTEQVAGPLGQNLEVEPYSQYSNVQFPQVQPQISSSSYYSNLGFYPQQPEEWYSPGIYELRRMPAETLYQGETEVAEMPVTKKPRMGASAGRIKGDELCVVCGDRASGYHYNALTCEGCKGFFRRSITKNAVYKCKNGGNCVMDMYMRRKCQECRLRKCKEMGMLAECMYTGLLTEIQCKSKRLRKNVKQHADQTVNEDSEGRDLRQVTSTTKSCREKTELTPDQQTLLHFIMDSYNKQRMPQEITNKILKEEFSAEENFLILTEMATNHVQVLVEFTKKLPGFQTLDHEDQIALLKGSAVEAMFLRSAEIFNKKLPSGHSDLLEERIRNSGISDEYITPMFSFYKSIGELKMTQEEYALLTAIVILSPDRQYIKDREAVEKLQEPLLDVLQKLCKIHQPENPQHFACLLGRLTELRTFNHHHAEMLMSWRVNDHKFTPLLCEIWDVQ
Hepatocyte nuclear factor 3-beta (Homo sapiens), sequence (Q9Y261 whole entry, looked up, the tested form may be a part): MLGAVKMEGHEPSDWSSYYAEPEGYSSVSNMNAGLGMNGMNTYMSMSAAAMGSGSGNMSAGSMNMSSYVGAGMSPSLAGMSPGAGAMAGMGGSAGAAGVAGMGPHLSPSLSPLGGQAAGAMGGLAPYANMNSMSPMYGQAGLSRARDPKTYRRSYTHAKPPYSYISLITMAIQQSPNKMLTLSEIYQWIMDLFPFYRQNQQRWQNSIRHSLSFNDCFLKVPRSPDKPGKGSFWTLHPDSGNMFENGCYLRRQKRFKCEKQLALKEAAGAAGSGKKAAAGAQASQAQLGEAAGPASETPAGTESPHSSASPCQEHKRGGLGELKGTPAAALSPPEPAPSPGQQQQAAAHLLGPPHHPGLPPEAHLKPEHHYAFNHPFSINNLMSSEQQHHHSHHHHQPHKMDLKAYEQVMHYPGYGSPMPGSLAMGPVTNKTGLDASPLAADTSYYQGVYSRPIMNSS
Hepatocyte nuclear factor 6 (Homo sapiens), sequence (Q9UBC0 whole entry, looked up): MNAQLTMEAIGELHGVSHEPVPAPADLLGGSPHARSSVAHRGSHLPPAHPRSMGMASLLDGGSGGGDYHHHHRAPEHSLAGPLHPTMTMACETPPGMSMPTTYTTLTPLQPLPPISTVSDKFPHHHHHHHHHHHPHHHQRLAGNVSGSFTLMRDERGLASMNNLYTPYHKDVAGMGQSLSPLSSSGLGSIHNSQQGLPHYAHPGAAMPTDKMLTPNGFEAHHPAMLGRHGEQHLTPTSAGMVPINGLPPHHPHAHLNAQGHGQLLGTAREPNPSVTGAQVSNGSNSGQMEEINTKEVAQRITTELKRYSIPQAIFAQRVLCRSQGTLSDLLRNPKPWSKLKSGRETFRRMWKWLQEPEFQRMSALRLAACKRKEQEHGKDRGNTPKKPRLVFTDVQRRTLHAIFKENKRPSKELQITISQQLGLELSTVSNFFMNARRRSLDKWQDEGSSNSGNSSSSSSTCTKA
Paired box protein Pax-6 (Homo sapiens), sequence (P26367 whole entry, looked up): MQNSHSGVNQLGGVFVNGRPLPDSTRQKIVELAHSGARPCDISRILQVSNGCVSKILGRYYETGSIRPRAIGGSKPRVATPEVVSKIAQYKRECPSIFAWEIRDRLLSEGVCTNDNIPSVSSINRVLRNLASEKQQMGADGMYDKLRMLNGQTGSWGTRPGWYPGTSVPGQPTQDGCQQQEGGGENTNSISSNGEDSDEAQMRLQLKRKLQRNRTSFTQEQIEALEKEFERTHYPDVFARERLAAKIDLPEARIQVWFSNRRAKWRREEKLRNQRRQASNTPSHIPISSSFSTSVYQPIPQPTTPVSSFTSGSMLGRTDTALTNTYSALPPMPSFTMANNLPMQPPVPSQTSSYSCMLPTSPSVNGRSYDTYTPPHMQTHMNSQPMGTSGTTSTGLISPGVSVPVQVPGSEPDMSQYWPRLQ
Heat shock factor protein 1 (Homo sapiens), sequence (Q00613 whole entry, looked up, the tested form may be a part): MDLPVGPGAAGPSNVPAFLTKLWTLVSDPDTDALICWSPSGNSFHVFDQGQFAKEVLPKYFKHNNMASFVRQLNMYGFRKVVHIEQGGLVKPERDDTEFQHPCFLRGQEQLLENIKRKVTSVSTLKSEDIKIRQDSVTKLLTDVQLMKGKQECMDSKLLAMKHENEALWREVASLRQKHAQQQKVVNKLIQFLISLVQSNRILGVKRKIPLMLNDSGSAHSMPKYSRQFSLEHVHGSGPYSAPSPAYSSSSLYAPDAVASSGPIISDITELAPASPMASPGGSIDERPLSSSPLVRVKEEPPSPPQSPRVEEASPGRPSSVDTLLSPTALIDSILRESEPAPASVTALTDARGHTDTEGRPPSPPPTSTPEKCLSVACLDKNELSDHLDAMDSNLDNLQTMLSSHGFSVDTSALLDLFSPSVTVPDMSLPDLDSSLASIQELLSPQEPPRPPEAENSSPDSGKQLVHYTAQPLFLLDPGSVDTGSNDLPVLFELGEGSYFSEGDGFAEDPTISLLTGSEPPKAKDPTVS
Hypoxia-inducible factor 1-alpha (Homo sapiens), sequence (Q16665 whole entry, looked up): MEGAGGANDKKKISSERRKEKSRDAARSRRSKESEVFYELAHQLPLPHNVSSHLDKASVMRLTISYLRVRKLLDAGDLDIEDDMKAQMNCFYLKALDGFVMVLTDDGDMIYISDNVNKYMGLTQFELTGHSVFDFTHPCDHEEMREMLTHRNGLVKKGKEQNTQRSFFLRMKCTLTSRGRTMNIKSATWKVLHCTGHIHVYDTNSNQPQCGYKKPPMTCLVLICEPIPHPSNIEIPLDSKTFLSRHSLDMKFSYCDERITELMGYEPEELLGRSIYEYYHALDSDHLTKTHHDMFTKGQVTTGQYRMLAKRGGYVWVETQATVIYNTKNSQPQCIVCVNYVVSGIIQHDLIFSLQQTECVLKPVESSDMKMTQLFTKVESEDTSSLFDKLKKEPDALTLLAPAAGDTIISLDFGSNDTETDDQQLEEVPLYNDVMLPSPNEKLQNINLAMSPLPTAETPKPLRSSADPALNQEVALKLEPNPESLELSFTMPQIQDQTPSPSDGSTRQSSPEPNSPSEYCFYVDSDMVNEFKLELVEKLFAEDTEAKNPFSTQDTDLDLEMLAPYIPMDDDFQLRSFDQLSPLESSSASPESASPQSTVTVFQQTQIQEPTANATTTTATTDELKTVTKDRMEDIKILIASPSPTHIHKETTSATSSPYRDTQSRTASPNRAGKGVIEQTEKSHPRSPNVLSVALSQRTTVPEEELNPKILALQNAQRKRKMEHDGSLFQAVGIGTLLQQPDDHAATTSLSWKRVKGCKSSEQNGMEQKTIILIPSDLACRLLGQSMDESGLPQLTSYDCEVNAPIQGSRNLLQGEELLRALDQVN

Cc1nn(C)c(Oc2ccccc2)c1C=NOCc1ccc(C(=O)OC(C)(C)C)cc1
active: [2] 0.934 µM | [15] 9.45 µM | [16] 1.88 µM | [17] 1.88 µM
not listed: [18] | [19] | [20]
inactive: all other assays above

c1ccc2[nH]c(-c3cscn3)nc2c1
not listed: [16] | [19] | [20]
inactive: all other assays above

N#CSCSc1nc2ccccc2s1
inactive: [1] | [2] | [3] | [4] | [6] | [7] | [19] | [8] | [9] | [10] | [11] | [12] | [13] | [14] | [15] | [18] | [17]
active: [10] 3.07 µM | [15] 18.1 µM | [17] 11.1 µM

CSC(=O)c1cccc2nnsc12
not listed: [5] | [8]
inactive: all other assays above

CCCCC(CC)COC(=O)c1ccccc1C(=O)O (configuration not stated)
not listed: [4] | [5] | [8] | [19] | [20]
inactive: all other assays above

CCCCCCC(C)OC(=O)COc1nc(F)c(Cl)c(N)c1Cl (configuration not stated)
not listed: [4] | [8] | [9] | [16] | [18] | [20]
inactive: all other assays above

CC1(C)C(C=C(Cl)Cl)C1C(=O)OCc1cccc(Oc2ccccc2)c1 (configuration not stated)
active: [4] 21.3 µM
not listed: [5] | [8] | [19] | [20]
inactive: all other assays above
